# An excerpt weighted towards active compounds, which were near 7.5% of everything screened.
# ELG1 genotoxic: qHTS screen for small molecules that induce genotoxicity in human embryonic kidney (HEK293T) cells expressing luciferase-tagged ELG1 | HEK293T ELG1-luciferase reporter, luminescence, 16 h | Potency, µM (doses to about 46 µM), for inactives: top-dose activity change, positive = activation, most hits filed as activators | 330,000 compounds, 1.3% hits | AID 504466, 2011; note: % of control where 0% means no effect; nearly all actives have a fitted effect of over 60% in size
#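 Screening used a luciferase reporter fused to human ELG1 in HEK293T cells. Luminescence was read on a CCD plate imager after 16 hr exposure and 30 min ONE-Glo incubation.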
# KinaseGlo FLuc: Counterscreen for Luciferase (Kinase-Glo TM) Inhibition; AID 1379, 2008; Luciferin 4-monooxygenase (Photuris pensylvanica), Q27757; Potency, µM (doses to about 38.3 µM), inactives show at the top dose activity change, negative = inhibition, hits mostly inhibitors; Kinase-Glo luciferase, ATP luminescence, 8 min; 200,000 compounds, 0.28% hits; note: % is set by controls: 0 for no effect and ±100 for the full control effect; nearly all actives have a fitted effect of over 60% in size
#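 Compounds were added to a substrate mix at pH 7.2 (50 mM imidazole, 10 uM ATP, within the enzyme's linear range), followed by Kinase-Glo detection reagent; luminescence was measured after 8 minutes at ambient temperature.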
# SMN2 splice enh: qHTS Assay for Enhancers of SMN2 Splice Variant Expression | HEK293 SMN2-luciferase splicing reporter, luminescence, 30-36 h | Potency, µM (series often up to 46.1 µM), for the others: top-dose activity change, positive = activation, hits mostly activators | 210,000 compounds, 2.8% hits; note: % of control where 0% means no effect; nearly all actives have a fitted effect of over 55% in size
#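 HEK293 cells carry an SMN2 minigene-luciferase reporter in which exon 7 inclusion puts luciferase in frame. Cells were seeded at 2000 cells/well, attached for 10-12 hours, then exposed to compounds for 30-36 hours at 37C before ONE-Glo luminescence.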
# Rab9 prom act: qHTS Assay for Rab9 Promoter Activators; Huh7 Rab9 promoter-luciferase reporter, luminescence, 24 h; Potency, µM (series often up to 9.22 µM), inactives show at the top dose activation, negative = inhibition, actives largely listed as activators; 320,000 compounds, 2.8% hits; AID 485297, 2010; note: % of control where 0% means no effect; nearly all actives have a fitted effect of over 60% in size
#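 Huh7 reporter line, Rab9 promoter upstream of luciferase. Compound exposure 24 h at 37 °C in reduced-serum medium with 10% FBS. Read-out: luminescence.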
# NPC1 promoter act: qHTS Assay for NPC1 Promoter Activators; Huh7 NPC1 promoter luciferase reporter, 24 h; Potency, µM (titrated, usually from 9.22 µM), for inactives: top-dose activation, usual class: activators; 320,000 compounds, 2.4% hits; AID 485313, 2010; note: % of control where 0% means no effect; nearly all actives have a fitted effect of over 60% in size
#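 In 1536-well qHTS, Huh7 cells harboring an NPC1 promoter–luciferase construct received compound for 24 h; activation was quantified by luminescence following luciferase reagent addition.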
# FLuc modulator: qHTS profiling assay for firefly luciferase inhibitor/activator using purifed enzyme and Km concentrations of substrates (counterscreen for miR-21 project); Luciferin 4-monooxygenase (Photinus pyralis), P08659; 360,000 compounds, 6.9% hits; purified FLuc, Km substrates, luminescence inhibition; Potency, µM (series often up to 57.5 µM), for inactives: at the top dose activity change, negative = inhibition, most hits filed as inhibitors; AID 588342, 2011;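 note: plate controls were vehicle for no effect and reference inhibitor for full effect; nearly all actives have a fitted effect of over 55% in size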
# Target sequence (P08659 whole entry, looked up): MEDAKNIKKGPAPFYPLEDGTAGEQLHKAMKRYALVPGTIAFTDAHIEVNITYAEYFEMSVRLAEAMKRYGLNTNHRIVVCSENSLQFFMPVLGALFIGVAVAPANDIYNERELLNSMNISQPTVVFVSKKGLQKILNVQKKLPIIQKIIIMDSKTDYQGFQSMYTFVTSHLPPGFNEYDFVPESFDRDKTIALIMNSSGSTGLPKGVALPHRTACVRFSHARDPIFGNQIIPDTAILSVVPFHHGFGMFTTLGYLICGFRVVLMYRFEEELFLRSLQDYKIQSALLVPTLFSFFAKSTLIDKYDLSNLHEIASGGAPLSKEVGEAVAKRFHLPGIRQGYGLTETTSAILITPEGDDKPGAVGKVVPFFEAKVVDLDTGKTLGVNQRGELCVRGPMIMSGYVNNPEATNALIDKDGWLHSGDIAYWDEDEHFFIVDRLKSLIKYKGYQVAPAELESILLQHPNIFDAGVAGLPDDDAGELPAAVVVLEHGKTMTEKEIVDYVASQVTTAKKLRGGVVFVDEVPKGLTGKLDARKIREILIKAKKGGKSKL
#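 Purified P. pyralis luciferase (10nM final) with 10uM D-luciferin and 10uM ATP (Km levels) in 50mM Tris acetate pH 7.5, 10mM Mg acetate, 0.01% Tween-20, 0.05% BSA; qHTS 6-point titration, ~60 µM downward; luminescence read.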
# Active calls of the source: *; ? = inconclusive; · = no result given; [ ] = remark or other dose. Calls come from the whole dose curve; as a rule, active = well fitted curve in the direction sought with a large enough effect; inconclusive = small, poorly fitted or top-dose-only effect, or another doubt; inactive = no such curve, though single readings can be large; an effect the other way counts as inactive or inconclusive. Potency is the fitted concentration of half-maximal effect.
SMILES,ELG1 genotoxic,KinaseGlo FLuc,SMN2 splice enh,Rab9 prom act,NPC1 promoter act,FLuc modulator
CCS(=O)(=O)N1CCc2cc(C(=O)NCCc3ccc(OC)c(OC)c3)ccc21,·,·,·,·,·,-10%
Cc1nnc(C)n1/N=C/c1ccc(-c2ccccc2Cl)o1,23µM*,·,·,1%,-2%,-13%
COc1cccc(C(=O)O/N=C(\C)c2cnccn2)c1,-4%,-5%,·,-3%,-6%,5.4µM*
O=C(CCn1c(=O)c2sccc2n(Cc2cccc(F)c2)c1=O)NCc1ccc2c(c1)OCO2,·,·,1%,·,·,-1%
COc1c2c(cc3c1C(NC(N)=O)[N+](C)(C)CC3)OCO2 (stereo not drawn),·,0%,-4%,·,·,·
COCCn1c(=O)c(-c2cccs2)nc2cnc(Oc3ccc(OC)cc3)nc21,·,-2%,-25%,·,·,·
Nc1cccc2c(=O)[nH][nH]c(=O)c12,·,·,1%,·,·,·
CCC12CN3CC(C)(CN(C1)C3c1c[nH]c3ccc(OC)cc13)C2=O (stereo not drawn),·,·,-6%,·,·,-6%
Cc1ccc(OC(=O)c2cc(-c3ccccc3)nc3ccc(C)cc23)cc1,·,·,-11%,·,·,-7%
Cc1cc(/C=N/NC(=O)c2cccc([N+](=O)[O-])c2)c(C)n1-c1ccccc1,?,-2%,27%,20%,0%,1.7µM*
O=C1NN(c2ccccc2)C(=O)/C1=C\c1ccc2c(c1)OCO2,-2%,·,·,5%,-1%,5.4µM*
N#Cc1cc2c(nc1SCC(=O)O)CCCCC2,1%,·,·,0%,-6%,-5%
O=C(c1cc(-c2ccc(Cl)c(Cl)c2)on1)N1CCOCC1,?,·,·,2.8µM*,1.4µM*,3µM*
COc1cc(OC)cc(-c2cc(NC(C)=O)n[nH]2)c1,10%,6%,13%,-2%,2%,?
COc1ccc(/C=C/C2=NN(C)C(=O)CC2)cc1,?,?,11µM*,2.8µM*,2µM*,11µM*
CC(=O)N(C[C@@H](O)CO)c1c(I)c(C(=O)NC[C@@H](O)CO)c(I)c(C(=O)NC[C@@H](O)CO)c1I,·,-3%[17.1 µM],4%[20.6 µM],·,·,·
CCc1ccc(-c2cc(C(=O)O)c3ccccc3n2)s1,16%,·,·,1.4µM*,2µM*,0.54µM*
Oc1ccc(NCc2ccccc2OCc2ccc(Cl)cc2)cc1,·,·,22µM*,·,·,21µM*
O=C(NNc1nc2ccccc2s1)Nc1ccc(Cl)c(Cl)c1,2%,·,·,-6%,2%,?
CCN(CC)c1ccc(/C=N/OCC(=O)Nc2cccc(C)c2)cc1,-1%,-2%,-6%,2%,2%,12µM*
CN(C)S(=O)(=O)c1cccc(C(=O)Nc2ccc(C(=O)Nc3cccc(S(N)(=O)=O)c3)cc2)c1,-1%,·,·,·,·,·
COc1cccc(N2CCN(C(=O)Cn3ncc4c(=O)oc5ccccc5c43)CC2)c1,·,·,-9%,·,·,-2%
Cc1ccc(-n2nnc(-c3cccnc3Cl)n2)cc1,5.8µM*,·,·,0.79µM*,0.79µM*,0.76µM*
CCOC(=O)c1c(NC(=O)CCCOc2ccc(C(C)(C)C)cc2)sc2c1CCC2,·,·,-1%,·,·,-8%
CCOc1ccc(NC(=O)CSc2cn(CC(=O)N3CCCCCC3)c3ccccc23)cc1,·,·,·,·,·,-1%
SMILES,ELG1 genotoxic,KinaseGlo FLuc,SMN2 splice enh,Rab9 prom act,NPC1 promoter act,FLuc modulator
COc1cccc2c1CCc1c-2nc2ccccc2c1C(=O)O,?,·,·,?,?,0.95µM*
Cc1cccc(NC(=O)c2c(O)c3ccccc3n(C)c2=O)c1,?,·,·,2µM*,2.8µM*,?
CC(C)Cn1c(/C=C/c2ccccc2)nc2ccccc21,4%,·,·,2.8µM*,?,4.8µM*
N#C/C(=N\Nc1ccc(Cl)cc1)C(N)=S,-16%,·,·,-14%,-11%,19µM*
CN(C)c1ccc(/C=C/c2ccc3ccccc3[n+]2C)cc1,10%,?,-74%,-47%,-35%,?
Cc1ccc(OCCCSc2ncccn2)cc1C,?,0%,20µM*,?,?,15µM*
N#CC1=C(S)N(c2ccccc2)C(c2cccs2)NC1=O (stereo not drawn),-3%,6%,24%,2%,6%,6%
O=c1c(-c2ccc(F)cc2)coc2cc(O)ccc12,?,?,78%,3.5µM*,3.2µM*,13µM*
COc1ccc2nc(SCc3cccc(C)c3)nc(C)c2c1,?,3%,20µM*,4µM*,?,11µM*
CCCN(C(=O)Cn1nc(Cc2cccnc2)c2ccccc2c1=O)c1ccc(C(C)C)cc1,·,·,-10%,·,·,-10%
CCOC(=O)c1cnn(-c2cc(C)c3ccccc3n2)c1N,7%,-4%,1%,-31%,?,8.5µM*
O=C(NCC1CCN(Cc2cccc(F)c2)CC1)c1cc2ccc3cccnc3c2[nH]1,·,·,·,·,·,4%
O=C(NCCOc1ccccc1F)c1ccc2c(=O)n3c(nc2c1)CCC3,?,·,·,2.2µM*,2.8µM*,6µM*
O=C(NCc1ccccc1Cl)c1ccc(NC(=O)c2nsc3ccccc23)cc1,·,·,·,·,·,3.8µM*
C#C[C@@]1(O)CC[C@@H]2[C@@H]3CCC4=CC(=O)CC[C@@H]4[C@H]3CC[C@]21CC,·,1%[17.1 µM],-12%[20.6 µM],·,·,·
COc1ccc(C2C3=C(N=C4SCC(=O)N42)c2ccccc2CC3)cc1 (stereo not drawn),?,-13%,-5%,23%,29%,11µM*
COc1ccc(NC(=O)c2cc(-c3cccs3)on2)cc1,16µM*,·,·,-3%,1%,?
CC1(C)Cc2c(sc(NC(=S)NC(=O)c3ccccc3)c2C(=O)O)CO1,-1%,-2%,2%,7%,2%,?
CCOc1ccc(NC(=O)Nc2nnc(N3CCCCC3C)s2)cc1 (stereo not drawn),·,·,·,·,·,-2%
Cc1ccc(CNc2ncnc3c2c(-c2ccccc2)cn3-c2ccccc2)cc1,·,·,·,·,·,4%
O=C(CCS(=O)(=O)c1cc(Br)cc2c1N(C(=O)C1CC1)CC2)N1CCN(c2cccc(C(F)(F)F)c2)CC1,·,·,6%,·,·,-12%
Cc1cccc(/C=N/NC(=O)c2ccc(Br)cc2)c1,?,-1%,?,?,14%,3.4µM*
Cc1nc2cc(-c3ccc(F)cc3)[nH]n2c(=O)c1C,16µM*,·,·,?,2µM*,8.5µM*
Cc1cc(C)c(Nc2nn3c(=O)c4cc5c(cc4nc3s2)OCO5)c(C)c1,·,·,-10%,·,·,?
COc1ccc(OC)c(NC(=O)Nc2nnc(N3CCCCC3C)s2)c1 (stereo not drawn),7%,·,·,7%,11%,19µM*
